From the supplement of paper PMC9254222
Over roughly 1,100 compounds, “Wnt reporter firefly/Renilla luciferase ratio relative to plate median” has its median near 1.1; the highest 2% begin near 1.6. What follows is part of a selection rich in the highest values, with near analogues and random picks from the rest.

Test system: HEK293T (UBE3A T485A transfected, BAR Wnt reporter)
Experiment: Wnt reporter firefly/Renilla luciferase ratio relative to plate median (fold (linear ratio)); higher = more Wnt/beta-catenin reporter activation
Conditions: 24 h
Method in brief: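 HEK293T cells were seeded at 4500 cells/well in white 384-well plates and grown in DMEM with 10% FBS at 37°C and 5% CO2. The cells were transfected using Fugene 6 with a BAR firefly luciferase Wnt reporter, TK-Renilla and an expression plasmid, and four hours later robots added the chemicals at 0.01–100 uM for 24 h before a Dual-Glo luciferase readout. Wnt activity was taken as the firefly/Renilla ratio and cell health as raw Renilla, each median-centred per plate. Values are averages of four biological replicates.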

Structure (SMILES) | Wnt reporter firefly/Renilla luciferase ratio (concentration: 0.01 uM) | Wnt reporter firefly/Renilla luciferase ratio (concentration: 0.1 uM) | Wnt reporter firefly/Renilla luciferase ratio (concentration: 1 uM) | Wnt reporter firefly/Renilla luciferase ratio (concentration: 10 uM) | Wnt reporter firefly/Renilla luciferase ratio (concentration: 100 uM)
CCC(C)c1cc([N+](=O)[O-])cc([N+](=O)[O-])c1O (centres undefined) [Dinoseb] |  | 0.797 | 0.806 | 0.929 | 
CCCCC(O)(Cn1cncn1)c1ccc(Cl)cc1Cl (centres undefined) [Hexaconazole] | 0.917 | 0.897 | 1 | 0.919 | 0.397
CCC(CC)Nc1c([N+](=O)[O-])cc(C)c(C)c1[N+](=O)[O-] [Pendimethalin] | 0.882 | 0.866 | 0.946 | 0.92 | 1.08
N#Cc1nn(-c2c(Cl)cc(C(F)(F)F)cc2Cl)c(N)c1S(=O)C(F)(F)F (centres undefined) [Fipronil] | 0.954 | 0.896 | 0.987 | 0.889 | 0.402
COS(=O)(=O)[O-].Cn1c(-c2ccccc2)cc(-c2ccccc2)[n+]1C [Difenzoquat metilsulfate] | 0.771 | 0.813 | 1.1 | 0.847 | 0.425
CCOc1nc(F)cc2nc(S(=O)(=O)Nc3c(Cl)cccc3Cl)nn12 [Diclosulam] | 1.4 | 1.38 | 0.954 | 1.05 | 0.892
CC(Oc1cccc(Cl)c1)C(=O)O (centres undefined) [Cloprop] | 1.31 | 1.51 | 1.12 | 1.28 | 1.45
CO/C=C(/C(=O)OC)c1ccccc1Oc1cc(Oc2ccccc2C#N)ncn1 [Azoxystrobin] | 1.4 | 1.25 | 1.04 | 0.786 | 0.984
ClC1(Cl)C2(Cl)C3(Cl)C4(Cl)C(Cl)(Cl)C5(Cl)C3(Cl)C1(Cl)C5(Cl)C24Cl (centres undefined) [Mirex] |  | 1.02 | 1.05 | 0.921 | 1.28
Nc1ccc([N+](=O)[O-])cc1 [4-Nitroaniline] |  | 1.19 | 0.817 | 0.602 | 0.574
CNC(=O)Oc1cccc2c1OC(C)(C)O2 [Bendiocarb] | 1.3 | 1.17 | 1.01 | 0.983 | 1.38
C=CC(=O)NCNC(=O)C=C [N,N'-Methylenebisacrylamide] |  | 0.951 | 0.999 | 1.03 | 1.21
Clc1cccc(Cl)c1Cl [1,2,3-Trichlorobenzene] |  | 1.09 | 1.1 | 1.05 | 1.01
COS(C)(=O)=O [Methyl methanesulfonate] |  | 0.999 | 0.797 | 1.14 | 1.24
CCCCOC(=O)c1ccccc1C(=O)O [Monobutyl phthalate] | 1.07 | 1.12 | 2.24 | 1.14 | 1.75
CN(C)C(=S)[S-].CN(C)C(=S)[S-].[Zn+2] [Ziram] |  | 1 | 0.732 | 0.577 | 
CCCCCCOC(=O)c1ccccc1C(=O)OCCCCCC [Dihexyl phthalate] |  | 1.05 | 0.965 | 1.29 | 0.728
Nc1c(Cl)cc([N+](=O)[O-])cc1Cl [Dicloran] | 1.85 | 1.64 | 0.962 | 1.29 | 0.345
COC(=O)Nc1nc2ccccc2[nH]1 [Carbendazim] |  | 1.09 | 1.16 | 0.661 | 0.13
CNC(=O)N(C)c1nnc(C(C)(C)C)s1 [Tebuthiuron] | 1.35 | 1.39 | 1.32 | 1.67 | 1.5
Nc1cc(Cl)cc(C(=O)O)c1Cl [Chloramben] |  | 1.14 | 1.12 | 1.34 | 1.49
COc1ccc(C)cc1N [2-Methoxy-5-methylaniline] |  | 1.14 | 1.31 | 1.26 | 1.29

Structure (SMILES) | Wnt reporter firefly/Renilla luciferase ratio (concentration: 0.01 uM) | Wnt reporter firefly/Renilla luciferase ratio (concentration: 0.1 uM) | Wnt reporter firefly/Renilla luciferase ratio (concentration: 1 uM) | Wnt reporter firefly/Renilla luciferase ratio (concentration: 10 uM) | Wnt reporter firefly/Renilla luciferase ratio (concentration: 100 uM)
Cl[C@H]1[C@H](Cl)[C@@H](Cl)[C@H](Cl)[C@@H](Cl)[C@@H]1Cl [beta-Hexachlorocyclohexane] |  | 1.05 | 0.913 | 1.12 | 1.03
COc1nn(CSP(=S)(OC)OC)c(=O)s1 [Methidathion] | 1.41 | 1.74 | 1.33 | 1.56 | 0.818
CCOC(=O)COc1cc(-c2nn(C)c(OC(F)F)c2Cl)c(F)cc1Cl [Pyraflufen-ethyl] | 1.13 | 1.63 | 1.05 | 1.09 | 1.13
CC(C)(C)OOC(=O)c1ccccc1 [tert-Butyl perbenzoate] |  | 1.06 | 0.994 | 1.24 | 0.688
CCCCC(CC)COC(=O)c1ccccc1C(=O)O (centres undefined) | 1.04 | 0.861 | 1.04 | 0.979 | 0.821
CCCCN(CCCC)N=O [N-Nitrosodibutylamine] |  | 0.968 | 0.902 | 1.04 | 1.27
COP(=S)(OC)Oc1ccc([N+](=O)[O-])cc1 [Methyl parathion] | 1.23 | 1.05 | 1.21 | 1.02 | 0.89
Nc1c(Cl)c(Cl)nc(C(=O)O)c1Cl [Picloram] | 0.972 | 1.47 | 1 | 1.13 | 1.28
COc1cc(OC)nc(NC(=O)[N-]S(=O)(=O)c2ncccc2OCC(F)(F)F)n1.[Na+] [Trifloxysulfuron-sodium] | 1.06 | 1.02 | 1.23 | 1.22 | 1.52
COP(=S)(OC)Oc1ccc([N+](=O)[O-])c(C)c1 [Fenitrothion] | 1.53 | 2.01 | 1.26 | 1.43 | 0.976
N#Cc1cccnc1 [3-Pyridinecarbonitrile] |  | 0.974 | 1.13 | 1.25 | 1.35
CC(C)(C)C(O)(CCc1ccc(Cl)cc1)Cn1cncn1 (centres undefined) [Tebuconazole] |  | 1.04 | 0.915 | 0.972 | 0.461
O=[N+]([O-])c1ccc(Oc2ccc(Cl)cc2Cl)cc1 [Nitrofen] |  | 1.04 | 0.882 | 1.01 | 1.28
CCNC(=O)NC(=O)/C(C#N)=N/OC [Cymoxanil] | 1.42 | 1.34 | 1.15 | 1.29 | 1.1
CC(C)=CC1C(C(=O)OCN2C(=O)C3=C(CCCC3)C2=O)C1(C)C (centres undefined) [Tetramethrin] | 0.717 | 0.76 | 0.941 | 0.819 | 0.824
ClC1=C(Cl)C2(Cl)C3C4OC4C(Cl)C3C1(Cl)C2(Cl)Cl (centres undefined) [Heptachlor epoxide] |  | 1.18 | 1.23 | 1.06 | 1.5
Cc1ccccc1O [o-Cresol] |  | 1.01 | 0.966 | 1.1 | 1.15
CN(C)C(=S)SSC(=S)N(C)C [Thiram] | 1.62 | 1.39 | 1.06 | 1.24 | 
O=[N+]([O-])c1cc(C(F)(F)F)c(Cl)c([N+](=O)[O-])c1Nc1ncc(C(F)(F)F)cc1Cl [Fluazinam] | 0.902 | 0.969 | 1.24 | 0.338 | 
CCc1cccc(CC)c1N(COC)C(=O)CCl [Alachlor] | 0.923 | 0.977 | 0.938 | 0.799 | 0.366
C#CCOS(=O)OC1CCCCC1Oc1ccc(C(C)(C)C)cc1 (centres undefined) [Propargite] | 1.24 | 1.16 | 1.02 | 0.934 | 0.259
Oc1cc(Cl)c(Cl)cc1Cl [2,4,5-Trichlorophenol] |  | 1.12 | 0.917 | 0.962 | 

Structure (SMILES) | Wnt reporter firefly/Renilla luciferase ratio (concentration: 0.01 uM) | Wnt reporter firefly/Renilla luciferase ratio (concentration: 0.1 uM) | Wnt reporter firefly/Renilla luciferase ratio (concentration: 1 uM) | Wnt reporter firefly/Renilla luciferase ratio (concentration: 10 uM) | Wnt reporter firefly/Renilla luciferase ratio (concentration: 100 uM)
CC1(C)C(C=C(Cl)Cl)C1C(=O)OC(C#N)c1cccc(Oc2ccccc2)c1 (centres undefined) [Cypermethrin] | 1.02 | 1.14 | 1.06 | 0.991 | 0.601
CCNc1nc(Cl)nc(NC(C)C)n1 [Atrazine] | 1.45 | 1.38 | 1.15 | 1.29 | 1.18
CNC(=S)[S-].O.O.O.[Na+] [Metam-sodium hydrate] | 0.905 | 0.921 | 0.977 | 1.06 | 1.1
CCNc1nc(Cl)nc(NC(C)(C)C#N)n1 [Cyanazine] | 0.787 | 0.905 | 0.962 | 0.88 | 1.15
Clc1ccccc1Cl [1,2-Dichlorobenzene] |  | 0.904 | 1.01 | 0.88 | 1.62
N#CSCSC#N [Methylene bis(thiocyanate)] | 0.967 | 0.976 | 1.05 | 1.31 | 
Oc1ccc(Cl)cc1Cc1ccccc1 [Clorophene] | 0.901 | 1.05 | 1.07 | 0.943 | 
C=C(C)[C@H]1Cc2c(ccc3c2O[C@@H]2COc4cc(OC)c(OC)cc4[C@@H]2C3=O)O1 [Rotenone] | 0.948 | 0.675 | 0.7 | 0.862 | 
O=C(O)C(F)(F)C(F)(F)C(F)(F)C(F)(F)C(F)(F)C(F)(F)F [Perfluoroheptanoic acid] |  | 0.82 | 1.02 | 0.932 | 0.483
CC(C)OC(=O)Nc1cccc(Cl)c1 [Chlorpropham] | 1.45 | 1.78 | 1.23 | 1.47 | 0.823
Clc1cccc(C(Cl)(Cl)Cl)n1 [Nitrapyrin] | 1.08 | 1.01 | 0.881 | 1.03 | 1.23
CCCCCCCCn1sccc1=O [Octhilinone] |  | 1.02 | 1.15 | 1.07 | 
Clc1cccc(Cl)c1 [1,3-Dichlorobenzene] |  | 1.15 | 1.18 | 1.45 | 1.77
CC(COc1ccc(Oc2ccccc2)cc1)Oc1ccccn1 (centres undefined) [Pyriproxyfen] | 1.12 | 0.977 | 1.04 | 1.03 | 0.55
O=P(OC(CCl)CCl)(OC(CCl)CCl)OC(CCl)CCl |  | 1.19 | 0.764 | 1.31 | 0.44
Nc1ccc(-c2ccc(N)cc2)cc1 [Benzidine] |  | 1.22 | 1.11 | 1.23 | 0.579
NCCO.O=C(O)c1nc(Cl)ccc1Cl [Clopyralid-olamine] | 0.868 | 0.94 | 1.18 | 1.56 | 2.61
CC(C)(C)C(O)/C(=C\c1ccc(Cl)cc1Cl)n1cncn1 (centres undefined) [Diniconazole] | 1.09 | 1.05 | 0.977 | 0.744 | 
N#CC(CCc1ccc(Cl)cc1)(Cn1cncn1)c1ccccc1 (centres undefined) [Fenbuconazole] | 1.07 | 1.01 | 1.03 | 0.614 | 0.347
CCOC(=O)C(Cl)Cc1cc(-n2nc(C)n(C(F)F)c2=O)c(F)cc1Cl (centres undefined) [Carfentrazone-ethyl] | 1.07 | 0.973 | 0.982 | 0.945 | 1.28
